Laboratory results reported in PubChem BioAssay AID1851 (National Center for Advancing Translational Sciences (NCATS), 2009).
“And” between values parts separate entries of the source, which are not always exact repeats. Equal values may be shown once. The campaign covered roughly 16,000 compounds. About 5,700 (36%) were called active. About 24% were inconclusive and are not listed. The call rests on the fitted dose curve; in most records, active means well fitted curve in the direction sought with a large enough effect; inconclusive means small, poorly fitted or top-dose-only effect, or effect the other way; inactive means no such curve, though single readings can be large or run the other way. The list shows a part of the results.

target: Cytochrome P450 1A2 (Homo sapiens) (UniProt P05177); test: Cytochrome panel assay with activity outcomes; details: recombinant CYP, pro-luciferin dealkylation, luminescence, p450-cyp1a2; series mostly up to 57.1 µM
Sequence (P05177 whole entry, looked up): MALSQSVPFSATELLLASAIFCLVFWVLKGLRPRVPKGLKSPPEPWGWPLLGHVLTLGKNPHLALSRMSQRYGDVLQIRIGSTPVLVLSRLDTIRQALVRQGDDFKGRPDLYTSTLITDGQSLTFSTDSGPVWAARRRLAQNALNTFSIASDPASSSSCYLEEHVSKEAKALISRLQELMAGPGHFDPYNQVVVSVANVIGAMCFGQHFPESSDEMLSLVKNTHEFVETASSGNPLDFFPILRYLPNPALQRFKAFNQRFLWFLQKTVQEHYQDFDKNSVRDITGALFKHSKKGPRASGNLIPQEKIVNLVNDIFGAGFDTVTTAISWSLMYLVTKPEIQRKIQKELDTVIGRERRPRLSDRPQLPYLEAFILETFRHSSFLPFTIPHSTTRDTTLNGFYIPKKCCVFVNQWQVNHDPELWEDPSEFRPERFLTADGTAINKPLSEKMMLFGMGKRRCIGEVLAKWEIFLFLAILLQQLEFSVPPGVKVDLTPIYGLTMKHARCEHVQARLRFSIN
Method: The P450 gene superfamily is involved in the metabolism and clearance of xenobiotics. This assay used various human CYP P450 isozymes to measure the dealkylation of various pro-luciferin substrates to luciferin. The luciferin is then measured by luminescence after the addition of a luciferase detection reagent. Pro-luciferin substrate concentration in the assay was equal to its KM for its CYP P450 isozyme. Inhibitors and some substrates limit the production of luciferin, and decrease measured luminescence.
NCGC Assay Protocol Summary:
1, Reagent, 2 uL, Isozyme and Pro-Luciferin
2, Library compounds, 23 nl, 40 uM to 0.24 nM dilution series
3, Controls, 23 nl, Isozyme specific inhibitor
4, Reagent, 2 uL, NADPH regeneration solution
5, Incubation time, 60 min, Isozyme specific temperature
6, Reagent, 4ul, Detection reagent
7, Incubation time, 20 min, Isozyme specific temperature
8, Detection, 1 sec, ViewLux luminescent read
The luciferase-based P450-GloTM Screening Systems were obtained from Promega (Madison, WI) for CYP 1A2 (V9770), CYP 2C9 (V9790), CYP2 C19 (V9880), CYP 2D6 (V9890), and CYP 3A4 Luciferin-PPXE (V9910) and were adapted for 1,536-well microplates and an automated protocol. The control compounds furafylline for 1A2 (F124), sulfaphenazole for CYP 2C9 (S0758), ketoconazole for CYP 2C19 (K1003), quinidine for 2D6 (Q3625), and ketoconazole for 3A4 (K1003) were purchased from Sigma Aldrich (St. Louis, MO). Recombinant P450 enzymes were obtained from baculovirus constructs expressed in insect cells (BD/Gentest).
Medium-binding white solid Kalypsys plates used. Mixtures kept on ice. 1A2: 10 nM 1A2, 100 uM Luc-ME, 100 mM KPO4; 2C9: 10 nM 2C9, 100 uM Luc-H, 25 mM KPO4; 2C19: 5 nM 2C19, 10 uM Luc-H EGE, 50 mM KPO4; 2D6: 5 nM 2D6, 30 uM Luc-ME EGE, 100 mM KPO4; 3A4: 10 nM, 25 uM Luc-PPXE. All amounts are reflected in their final concentration, working concentration is 2x.
NADPH regeneration solution: 1.3 mM NADP+, 3.3 mM glucose-6-phosphate, 3.3 mM MgCl2, 0.4 U/mL glucose-6-phosphate dehydrogenase for all isozymes, 200 mM KPO4 for 3A4. Mixture prepared at RT but kept on ice during automated run.
RT incubation in auxilliary plate hotel for 1A2, 2D6, and 3A4; 37C for 2C9 and 2C19.
Keywords: P450, CYP1A2, CYP2C19, CYP2C9, CYP2D6, CYP3A4, Luciferase, MLSMR, MLSCN, NIH Roadmap, qHTS, NCGC
On the % scale 0 is the no-effect control and ±100 the full control effect.

activity, negative = inhibition, inactive:
CC[C@@]1(O)C(=O)OCc2c1cc1n(c2=O)Cc2cc3c(CN(C)C)c(O)ccc3nc2-1 -17.9% [at 2.29 µM]
CN1C(=O)OC(C)(C)C1=O -1.91% [at 25.6 µM]
Cn1c(=O)c2[nH]c(/N=N\N3CCN(CCO)CC3)nc2n(C)c1=O -14.7% [at 2.29 µM]
O=C(O)[C@@H](c1ccccc1)[C@@H](C(=O)O)c1ccccc1 -12% [at 2.29 µM]
CCN1C(=O)[C@H]2[C@@H]3[C@H](O)C=CC(=O)[C@H]3CC[C@H]2C1=O -16.7% [at 11.4 µM]
Nc1ccc2[nH]cc(CCC(=O)O)c2c1 -8.18% [at 11.4 µM]
O=C(O)c1cc(C(=O)O)nc(C(=O)O)c1 -9.81% [at 11.4 µM]
CC(C)=NOCc1ccc(-c2cc(-c3ccccc3)no2)cc1 -4.03% [at 11.4 µM]
CC(=O)N(O)CCCCCNC(=O)CCC(=O)N(O)CCCCCNC(=O)CCC(=O)N(O)CCCCCN -5.91% [at 25.6 µM]
NS(=O)(=O)c1ccc(NCc2nc3ccccc3[nH]2)cc1 -18.8% [at 2.29 µM]
O=C(O)COC(=O)Cc1ccccc1Nc1c(Cl)cccc1Cl 3.13% [at 25.6 µM]
Cc1c(C)c2c(c(C)c1O)CC[C@@](C)(CCC[C@@H](C)CCC[C@@H](C)CCCC(C)C)O2 14% [at 25.6 µM]
COc1ccc2c(c1)C(=O)N(CCc1ccc(S(=O)(=O)NC(=O)NC3CCCCC3)cc1)C(=O)C2(C)C -0.736% [at 25.6 µM]
CC(C)CSC[C@@H]1O[C@H](n2cnc3c(N)nccc32)[C@H](O)[C@@H]1O 3.41% [at 11.4 µM]
OCCNc1ncnc2c1ncn2[C@@H]1O[C@@H](CO)[C@H](O)[C@@H]1O -20.3% [at 11.4 µM]
C[C@H]1CCCC2(CC[N+](C)(CCC[N+](C)(C)C)CC2)C1 (stereo partly specified) -9.21% [at 11.4 µM]

AC50, active:
CCCNc1c(F)c(F)c2c(C)c3ccccc3nc2c1F 0.708 µM
CCOC(=O)c1cc(C#N)c(Oc2ccccc2OC)nc1-c1ccccc1 0.708 µM
O=C(CSc1nc2ccccc2s1)N1c2ccccc2Sc2ccc(C(F)(F)F)cc21 1.12 µM
O=c1c(CCc2ccccc2)nc2cncnc2n1Cc1ccc(F)cc1 10 µM
CCOC(=O)c1oc2nc(CC(C)C)c3c(c2c1N)CCC3 0.891 µM
CN(C)Cc1ccccc1-c1nc(N(C)Cc2ccco2)c2ccccc2n1 0.794 µM
Cc1cccc(OCCSCc2nc3ccccc3[nH]2)c1 2.24 µM
Cc1cnc(CNc2cc(-c3ccccc3C)ncn2)cn1 12.6 µM
CCn1c(SCc2ccc(C(=O)Nc3nccs3)cc2)nnc1-c1ccc(NC(C)=O)cc1 12.6 µM
COc1ccc2c(c1)CCc1c(C(=O)N3CCCCCC3)noc1-2 6.31 µM
CCOC(=O)C1=C(c2ccccc2)N=c2s/c(=C\c3cccc(O)c3)c(=O)n2C1c1cccs1 (stereo unspecified) 25.1 µM
Cc1cc(C)c(C(N)=O)c(NC(=O)Nc2ccccc2)n1 3.16 µM
Cc1cccc(CNc2ncncc2-c2cccnc2)c1 0.794 µM
O=C(Cc1ccccc1)NCCSCc1ccc(Cl)cc1 7.08 µM
Cc1[nH]c2ccccc2c1-c1cc(-c2cc(-c3c(C)[nH]c4ccccc34)nc(N)n2)nc(N)n1 0.398 µM
COc1cc(CNCc2cccs2)ccc1OCC(=O)NC(C)(C)C 3.16 µM
CCN(CC)C(=S)SSC(=S)N(CC)CC 6.31 µM and 1.58 µM
O=C(Nc1cccnc1)c1ccc(COc2cc(Cl)ccc2Cl)o1 0.794 µM
COC(=O)c1cccc(C(=O)Nc2ccc(C)cc2)n1 1 µM
CCOc1cc(C2NN=C(c3ccccc3)S2)ccc1OCc1ccccc1Cl (stereo unspecified) 3.16 µM
CN1CCc2c(c3ccccc3n2Cc2ccccc2)C1 5.01 µM
c1cnc(Nc2nc(-c3ccc4ccccc4c3)cs2)nc1 0.224 µM
C=CCOC(=O)/C(=C\c1cccc2ccccc12)NC(=O)c1ccccc1 7.08 µM
Cc1noc(C)c1-c1nccc(N(C)Cc2ccco2)n1 2 µM
CCN1CCN(c2nc(-c3ccccn3)nc3ccccc23)CC1 11.2 µM
O=C(c1cc(C(F)(F)F)cc(C(F)(F)F)c1)N1CCC[C@@]2(CCN(Cc3ccncc3)C2)C1 12.6 µM
CCOC(=O)CSC1=C(C#N)C(c2sccc2C)C(C(C)=O)=C(C)N1 (stereo unspecified) 1.58 µM
C[C@@H]1CN(CCCn2c3ccccc3c3ccccc32)C[C@H](C)N1 0.794 µM
CCc1sc(-c2c(C#N)c(N)nc3c2CCCCCC3)cc1[N+](=O)[O-] 2 µM
CSc1ccc(NC(=O)Nc2cc(C)ccn2)cc1 0.501 µM
CCNc1ncc2nc(-c3cc(F)cc(F)c3)c(=O)n(Cc3cccs3)c2n1 5.01 µM
COc1cccc(C(=O)N2N=C(c3cccc(OC)c3)CC2(O)C(F)(F)F)c1 (stereo unspecified) 14.1 µM
O=C(Cc1c[nH]c2ccccc12)OCC(=O)c1ccccc1 12.6 µM
COc1ccc(/C=C2\N=C(SC)N(C)C2=O)cc1 1.78 µM
CCOC(=O)C[n+]1c(C)sc2ccc(OC)cc21 14.1 µM
O=C1OCC(c2ccccc2)=C1c1ccc(S(=O)(=O)N2CCOCC2)s1 25.1 µM
COc1ccc2[nH]cc(CCNc3ccnc(-c4ccc(C(=O)N(C)C)cc4)n3)c2c1 12.6 µM
COCCn1c(=O)cnc2cnc(Oc3cccc(Cl)c3)nc21 3.16 µM
Cc1ccc(Sc2nc(-c3ccccc3)ccc2C#N)cc1 2.82 µM

AC50, inactive:
O=S(=O)(c1ccccc1)N1CCC2(CCCN(Cc3nccs3)C2)CC1
CC[C@H]1C2=C3C(CC[C@H]4C(OCc5ccc(F)cc5C(F)(F)F)OC[C@](C)([C@@H]34)N(C(=O)OC(C)(C)C)C2)C(COC)C1COC (stereo partly specified)
O=C(NNC(=O)c1ccccc1)C(=O)N1CCCCC1
Cc1ccc(OCC(=O)N2CCN(c3ccc([N+](=O)[O-])c(N4CCOCC4)c3)CC2)cc1
O=C1Nc2cc(Cl)c(Cl)cc2N(O)N1c1ccc(Cl)c(Cl)c1
Cc1ccc(C(=O)Cn2nnc3c(sc4nc5c(c(-c6ccccc6)c43)CCC5)c2=O)cc1
COCC(=O)N1CCC2(CC1)CN(c1ccccn1)C2
COc1ccc(S(=O)(=O)Nc2ccc(S(=O)(=O)N3CCCCC3)cc2)cc1C
Cc1ccccc1N=C(N)Nc1ccccc1C
Cc1ccc(-c2nnn(CC(=O)N(c3ccccc3)C(C(=O)NCC3CCCO3)c3ccc(Cl)cc3)n2)cc1 (stereo unspecified)
N#Cc1ccc(CN2CC3(CCN(C(=O)c4cc(C(F)(F)F)cc(C(F)(F)F)c4)CC3)C2)cc1
CCn1ccc(C(=O)NC2C(=O)N3C(C(=O)O)=C(C)CSC23)n1 (stereo unspecified)
CCCC[C@@H]1C[C@H]1C(NC(=O)c1ccc(-c2ccccc2)cc1)c1ccc(-c2ccccc2)cc1 (stereo partly specified)
Cc1ccc(S(=O)(=O)N2CCCC(C(=O)NCCCN3CCCCC3C)C2)cc1 (stereo unspecified)
CCO/C([O-])=N/c1c[n+](N2CCOCC2)no1
Cc1ccc(CS(=O)(=O)CCC(=O)N2CCOCC2)cc1
Nc1nc2c(ncn2COCCO)c(=O)[nH]1
CC1=NN(c2ccccc2)C(=O)C1C(=O)c1ccc(Cl)cc1 (stereo unspecified)
Cc1noc(C)c1-c1cncnc1N(C)Cc1ccco1
C=CCn1c(=O)c2c(nc(-c3ccc(S(=O)(=O)O)cc3)n2C)n(C)c1=O
C[C@@]1(O)CCOC(=O)C1
C[C@H](O)C(=O)C1=Nc2c(nc(N)[nH]c2=O)NC1
CC1=C(C(=O)OCc2ccccc2)C(c2cccnc2)c2c(n(C)c(=O)n(C)c2=O)N1 (stereo unspecified)
N[C@@H](CO)C(=O)O
COCCn1nc2cc(C(=O)NCC34CC5CC(CC(C5)C3)C4)ccc2c1OC
CCCOc1ccc(Cn2c(C)nc([N+](=O)[O-])c2SCC(O)COC)cc1[N+](=O)[O-] (stereo unspecified)
NCCCCN
O=c1cc(CO)oc(CN2CCCC2)c1O
O=C(O)C1CCC(=O)N(C2CC2)C1c1ccccc1 (stereo unspecified)
O=C1NCC2(CCN(CCc3ccccc3)CC2)O1
Cc1ccc(-c2ccc(CCC(=O)O)n2CC2CCCO2)cc1 (stereo unspecified)
C=CC1=C(C(=O)O)N2C(=O)[C@@H](NC(=O)/C(=N\OCC(=O)O)c3csc(N)n3)[C@@H]2SC1
Cc1ccc(/C=N/NC(=O)C2CCN(Cc3ccc(F)cc3Cl)CC2)o1
C=CCNC(=O)/C(=C\C=C\c1ccccc1)NC(=O)c1ccc(OCCCC)cc1
CN(C)C(=O)CN(c1ccc2c(c1)OCO2)S(C)(=O)=O
COc1ccc(CNCCC(c2ccc(OC(C)C)cc2)C(C)C)cc1OC (stereo unspecified)
